VP16 counter = Gal4-VP16 reporter inhibition counter-screen; Drosophila S2 Gal4-VP16 UAS-luciferase, luminescence, 20 h; Potency, µM (highest dose often 53.6 µM), most hits filed as inhibitors; hit rate 3.5% among 310,000;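 further: Gal4-VP16 expression switched on by copper sulfate through the metallothionein promoter; nearly all actives have a fitted effect of over 50% in size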
Tau fibril ThT = inhibitors of human tau fibril formation, thioflavin T binding; hit rate 2.1% among 270,000; AID 1460; recombinant tau K18 P301L, heparin-induced fibrillization, ThT fluorescence; Potency, µM (top dose mostly 57.4 µM), actives largely listed as inhibitors; P10636; further: nearly all actives have a fitted effect of over 55% in size
Target sequence (P10636 561-689 P618L limits assumed): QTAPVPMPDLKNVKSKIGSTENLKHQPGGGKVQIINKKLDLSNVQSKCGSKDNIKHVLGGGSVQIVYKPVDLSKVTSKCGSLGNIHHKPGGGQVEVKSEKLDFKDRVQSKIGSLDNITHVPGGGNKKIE
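ThT emission at 510 nm, taken 1 hr after adding 30 uM dye, quantifies aggregates formed when 20 uM heparin acts on human tau K18 P301L for 6 hr at 37 C.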
RORgamma inh = inhibitors of mouse ROR gamma transcriptional activity. P51450. AID 2551. Drosophila S2 Gal4-RORgamma UAS-luciferase reporter, 20 h. hit rate 5.4% among 310,000. Potency, µM (titrated, usually from 53.6 µM), most hits filed as inhibitors; further: nearly all actives have a fitted effect of over 60% in size
Target sequence (P51450 whole entry, looked up, the tested form may be a part): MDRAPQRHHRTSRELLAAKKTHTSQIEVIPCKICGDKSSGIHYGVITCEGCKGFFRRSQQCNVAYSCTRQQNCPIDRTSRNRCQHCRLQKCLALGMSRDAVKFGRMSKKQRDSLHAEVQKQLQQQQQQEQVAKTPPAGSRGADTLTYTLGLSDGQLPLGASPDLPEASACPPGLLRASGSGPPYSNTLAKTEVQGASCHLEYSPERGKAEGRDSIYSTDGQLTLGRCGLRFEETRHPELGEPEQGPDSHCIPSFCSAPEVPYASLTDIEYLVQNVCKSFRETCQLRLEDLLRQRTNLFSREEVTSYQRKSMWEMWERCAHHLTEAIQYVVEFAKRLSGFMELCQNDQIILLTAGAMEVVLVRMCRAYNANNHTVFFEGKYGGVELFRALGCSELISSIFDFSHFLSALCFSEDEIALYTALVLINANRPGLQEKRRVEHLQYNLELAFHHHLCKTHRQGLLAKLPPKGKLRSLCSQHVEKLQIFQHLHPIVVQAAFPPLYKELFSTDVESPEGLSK
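In this cell-based reporter format, copper sulfate (700 uM final) drives Gal4–ROR gamma fusion expression from a metallothionein promoter in Drosophila Schneider cells; compounds preincubated 1 hr, reporter read after 20 hr at ambient temperature.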
Tau FP inhib = blocks human tau fibril formation measured by polarization | K18 P301L tau heparin fibrillization, Alexa594 FP, 6 h | hit rate 0.39% among 280,000 | Potency, µM (top dose mostly 57.7 µM), hits mostly inhibitors | P10636; further: nearly all actives have a fitted effect of over 55% in size
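Steps: dispense K18 P301L tau (15 uM plus 0.24 uM Alexa 594 tracer, final) in pH 7 sodium acetate; add compound; add heparin (20 uM final); incubate 6 hr, 37 C; add ThT (30 uM final); after 1 hr ambient, read FP.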
Tau fluor cs = counter-screen for tau fibril formation inhibitors; tau K18 P301L (four-repeat tau fragment) Alexa594 fluorescence, heparin fibrillization; Potency, µM (doses to about 57.7 µM); hit rate 0.93% among 280,000; further: nearly all actives have a fitted effect of over 55% in size
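Human K18 P301L tau (15 uM unlabeled plus 0.24 uM Alexa 594-labeled, final) in 100 mM sodium acetate pH 7 was mixed with compound and 20 uM heparin and incubated 6 hr at 37 C.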
Hits are given with their value; – = inactive; ? = inconclusive; · = not tested or not shown; [ ] = dose if it differs, or a comment. A selection: hits, their analogues and other compounds. The true share with any hit is near 7.3%. The call rests on the fitted dose curve; in most records, active means well fitted curve in the direction sought with a large enough effect; inconclusive means small, poorly fitted or top-dose-only effect, or another doubt; inactive means no such curve, though single readings can be large; an effect the other way counts as inactive or inconclusive.

SMILES	VP16 counter	Tau fibril ThT	RORgamma inh	Tau FP inhib	Tau fluor cs
Oc1oc(-c2ccccc2)nc1C=Nc1ccccc1	?	?	–	–	–
CC(=O)c1cccc(NC(=O)Nc2cnn(Cc3ccc(Cl)cc3Cl)c2)c1	–	–	–	?	8.9µM[quencher]
O=C1C(c2ccc(F)cc2)N(CCc2ccccc2)C(=O)CN1C1CCCCC1 (centres undefined)	·	–	·	–	–
CC(C)=CCc1c(O)cc2oc(C)cc(=O)c2c1O	–	–	–	–	–
CC(=O)Nc1nc2ccccc2[nH]1	–	–	–	–	–
C[C@H](NC(=O)c1[nH]cnc1C(=O)Nc1ccc(CNC(=O)OC(C)(C)C)cc1)C(=O)OC(C)(C)C	?	–	8.91µM	?	?
O=C(COc1ccc(F)cc1)c1c(O)cc(O)cc1O	?	?	2µM	–	?
Cc1ccc(C(=O)O/N=C(\N)c2ccccn2)cc1C	11µM	·	8.9µM	·	·
Cc1ccc(C)c(-c2cc(C(=O)NNC(=S)NCC(C)C)c3ccccc3n2)c1	?	–	1.1µM	–	?
O=C(c1ccc(-c2ccccc2)cc1)C1CCCN(Cc2ccncc2)C1 (centres undefined)	–	–	11µM	–	–[2.34 µM]
COCCc1nn2c(=O)cc(COC(=O)c3ccc(Br)cc3)nc2s1	·	–	·	–	–
CCN(CCCn1c(=S)[nH]c2ccc(N3CCOCC3)cc2c1=O)c1ccccc1	?	–	3.98µM	–	?
CC(=O)OC1CC[C@]2(C)C(CC(OC(C)=O)[C@@]3(C)C4=CC(=O)OC(c5ccoc5)[C@]4(C)CCC23)C1(C)C (some centres undefined)	–	?	13µM	–	–
OC(c1ccc(F)cc1)(C1CCCCC1)C(CN1CCOCC1)c1ccccc1 (centres undefined)	–	·	–	·	·
COc1cc(OC)cc(C(=O)NCCC(c2ccccc2)c2ccccc2)c1	–	·	–	·	·
N/C(=N\OCc1ccc([N+](=O)[O-])cc1)c1ccccn1	2.5µM	–	1.6µM	–	–
Cn1c(-c2ccc3c(c2)OCO3)cnc1NC(=O)CCC(=O)NCCc1ccccc1	5.6µM	?	3.2µM	–	–
Cc1ccc(-c2cc(C(F)F)nc(S(C)(=O)=O)n2)cc1	?	–	10µM	–	–
Cn1c(SCc2ccc(F)cc2)nc2ccc(C(=O)NCc3ccc(F)cc3)cc21	·	–	·	–	?
NC(=O)Cn1c(=O)n(CCCCCC(=O)NCc2ccc3c(c2)OCO3)c(=O)c2sccc21	·	–	·	–	–
CCC(C(=O)OCC(=O)Nc1ccc(OC)cc1OC)c1ccccc1 (centres undefined)	–	–	–	–	–
CCCC(=O)Nc1nnc(S(=O)(=O)N(C)c2ccccc2)s1	·	2.5µM	·	–	?
CC(C)Oc1cccc(C(=O)NC(=S)Nc2cccc(NC(=O)c3ccccc3Cl)c2)c1	8.9µM	–	11µM	?	–
O=Nc1c(O)n(Cc2ccc(Cl)cc2)c2ccccc12	11µM	–	?	–	–
CC(C)[C@@H](N)C(=O)N/N=C/c1ccc2ncccc2c1	–	–	–	–	–
SMILES	VP16 counter	Tau fibril ThT	RORgamma inh	Tau FP inhib	Tau fluor cs
CCOC(=O)C1CCN(c2ncnc3c2cnn3-c2ccccc2)CC1	–	?	–	–	–
COC(=O)[C@@]1(Cc2ccccc2)C=C[C@@H](C)N1C(=O)c1ccccc1	–	–	–	–	–
CCN(CC)S(=O)(=O)c1cccc(NC(=O)c2ccc(-n3nc(C)cc3C)cc2)c1	–	–	?	?	?
COc1ccccc1CNC(=O)c1ccc(CSc2nc3ccncc3n2Cc2cccc(F)c2)cc1	·	–	·	–	–
Cc1ccc(NC(=S)N=Nc2c(O)n(C)c3ccc(S(=O)(=O)N4CCOCC4)cc23)cc1C	3.2µM	?	0.71µM	–	?
CCOc1ccc(Nc2nc(N)c([N+](=O)[O-])c(NCc3ccccc3)n2)cc1	–	?	–	–	14µM[quencher]
CC(=O)c1cccc(NC(=S)NC(=O)c2ccccc2)c1	?	–	8.9µM	–	–
COc1ccc(CCNc2c(C)c(C)nc3ncnn23)cc1	6.31µM	–	–	–	–
CC(O)CNCCNCc1c(OCc2ccccc2)ccc2ccccc12 (centres undefined)	22µM	–	?	–	–
COc1ccc(C(=O)/C=C/c2ccc(N3CCCCC3)c([N+](=O)[O-])c2)cc1	–	7.9µM	?	–	?
Cc1[nH]c2ccccc2c1C(=O)COC(=O)c1ccc([N+](=O)[O-])s1	–	7.1µM	–	–	11µM[quencher]
O=C(CSc1nnc(SCc2ccccc2Cl)s1)N/N=C/c1c[nH]c2ccccc12	–	–	?	?	14.1µM[quencher]
O=c1cc2c(=O)oc3cc(O)c(O)oc3c2c(O)c1O	–	4.47µM	–	?	–
Cc1ccc(-c2noc(CCCC(=O)Nc3cccnc3)n2)cc1	3.2µM	–	0.56µM	–	–
O=C(O)CCCNC(=O)OCc1ccccc1	6.3µM	–	?	–	–
COc1cccc(CNC(=O)c2ccc3c(c2)c(C)c(C)n3Cc2ccccc2)c1OC	·	–	·	–	–
CCCCC(CC)COS(=O)(=O)O (centres undefined)	–	·	–	·	·
COC(=O)C1C[C@@H]2C3=C(C(=O)[C@@](C)(NC(=O)c4ccccc4)C3[C@H](C(=O)OC)C1)[C@H](C)n1c(=O)n(-c3ccccc3)c(=O)n12 (some centres undefined)	–	·	–	·	·
COc1ccc(O)c(/C=N/NC(=O)c2cccc(N3CCCC3=O)c2)c1	3.5µM	·	3.5µM	·	·
NS(=O)(=O)c1ccc(CCNC(=O)NC2(C(F)(F)F)Oc3ccccc3O2)cc1	?	–	11µM	–	–
O=C(N[C@@H](Cc1ccccc1)C(=O)OCc1ccccc1)c1nc[nH]c1C(=O)NCc1ccccc1	?	–	10µM	?	?
CN1C(=O)/C(=N\OC(=O)c2cccc3ccccc23)c2ccccc21	11µM	?	?	?	–
CC(C)CC(NC(=O)C1CCCCC1)C(=O)Nc1cccc(C(F)(F)F)c1 (centres undefined)	·	–	·	–	–
O=C1NC(=S)N(c2cccc(Cl)c2)C12CCCCC2	?	–	12.6µM	–	–
Cc1ccc(S(=O)(=O)NCc2ccco2)cc1C	–	–	–	–	–
SMILES	VP16 counter	Tau fibril ThT	RORgamma inh	Tau FP inhib	Tau fluor cs
Cc1ccnc(NC(=O)CCC(=O)N(CC(=O)NCc2ccc(F)cc2)Cc2ccccc2)c1	–	·	–	·	·
Oc1ccc(Br)cc1-c1ccn[nH]1	6.3µM	–	2.8µM	–	–
CCC1CN(C(=O)N2CCC(C(=O)NCc3ccco3)CC2)c2cc(C)ccc2O1 (centres undefined)	–	?	–	–	–
O=C(/C(=C/c1ccc(Cl)cc1)c1nc2ccccc2[nH]1)c1ccccc1	10µM	40µM	4.5µM	?	–
CCC(=O)N1CCN(c2ccc(NC(=O)c3ccc([N+](=O)[O-])o3)cc2)CC1	–	3.2µM	–	–	–
O=C(Nc1ccc(Cl)c(Cl)c1)c1ccc(Cl)c(Cl)c1	–	–	?	?	–
C(=N\N(Cc1ccccc1)c1ccccc1)/c1cccnc1	–	?	–	–	–
Cc1ccc2nc(-c3ccc(NS(=O)(=O)c4ccccc4)cc3)sc2c1	?	–	–	–	–
COc1ccc(-c2cn[nH]c2-c2ccc(OCC(=O)NN)cc2O)cc1OC	–	·	?	·	·
Cc1nn(-c2cccc(C(F)(F)F)c2)c(=O)c2ccccc12	–	·	–	·	·
CC(C)(C)C(=O)Nc1ccc(-c2nc3ccccc3c(=O)o2)cc1	?	–	?	–	–

High-throughput results deposited in PubChem BioAssay by National Center for Advancing Translational Sciences (NCATS).
